This is a sample that favours compounds with a hit; in the whole collection about 1.6% have one here.
KCNQ2 block = inhibitors of rat KCNQ2 potassium channel; O88943; CHO-K1 KCNQ2, FluxOR thallium flux, 20 min; active compounds read low; B-score at 10 µM; 1.1% of 310,000 active;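 active = fluorescence ratio B-score at most minus 3 library SDs, with starting brightness B-score within 2 library SDs, cut at about -5.5 in these data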
Target sequence (O88943 whole entry, looked up): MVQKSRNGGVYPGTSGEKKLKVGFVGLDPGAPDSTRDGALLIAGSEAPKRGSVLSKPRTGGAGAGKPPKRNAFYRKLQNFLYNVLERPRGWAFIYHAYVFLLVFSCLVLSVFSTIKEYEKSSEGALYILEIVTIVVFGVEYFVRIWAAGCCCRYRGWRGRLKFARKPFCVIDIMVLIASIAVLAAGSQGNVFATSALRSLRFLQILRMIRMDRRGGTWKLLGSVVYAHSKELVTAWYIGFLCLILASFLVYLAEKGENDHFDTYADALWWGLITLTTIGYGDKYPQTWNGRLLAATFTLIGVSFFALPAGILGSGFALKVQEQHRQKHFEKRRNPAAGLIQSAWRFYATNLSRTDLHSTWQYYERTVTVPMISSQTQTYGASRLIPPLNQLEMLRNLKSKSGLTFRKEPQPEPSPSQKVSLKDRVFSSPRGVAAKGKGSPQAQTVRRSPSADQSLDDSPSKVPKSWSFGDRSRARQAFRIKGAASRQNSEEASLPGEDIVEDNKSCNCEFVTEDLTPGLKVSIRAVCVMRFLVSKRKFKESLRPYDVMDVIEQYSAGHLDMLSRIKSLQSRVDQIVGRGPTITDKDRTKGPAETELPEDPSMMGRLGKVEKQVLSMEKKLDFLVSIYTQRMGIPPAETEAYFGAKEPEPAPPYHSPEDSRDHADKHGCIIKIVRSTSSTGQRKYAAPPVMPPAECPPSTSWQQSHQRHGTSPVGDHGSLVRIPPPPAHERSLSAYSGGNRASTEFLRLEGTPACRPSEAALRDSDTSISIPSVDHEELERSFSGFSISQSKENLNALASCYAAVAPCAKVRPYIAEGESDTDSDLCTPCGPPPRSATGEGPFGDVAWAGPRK
KCNQ2 enhance = KCNQ2 (rat) channel potentiation | O88943 | CHO-K1 KCNQ2, FluxOR thallium flux fluorescence; active compounds read high | B-score at 10 µM | 0.54% of 310,000 active;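 active = fluorescence ratio B-score at least 3 SD of library B-scores, with initial fluorescence B-score within 3 of them, cut at about 5.3 in these data; same plate scores as AID 2156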;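 also: B-score of peak minus minimum over baseline fluorescence ratio after K+ and Tl+ stimulus; positive B-score means potentiation of KCNQ2 with more thallium influx and brighter signal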
* hit, by the source's call; i = inactive; x = not tested or not shown.

SMILES	KCNQ2 block	KCNQ2 enhance
COc1cccc(/C=N/NC(=O)CNC(=O)COc2ccccc2)c1O	i	1.2
CCCOc1ccc(CN(CCC#N)C(=S)NC(=O)c2ccccc2)cc1	i	7.1*
CCCCCNC(=O)c1ccc2c(=O)n(CC3CCCO3)c(=S)[nH]c2c1 (stereo not drawn)	i	0.82
COc1cc(C)c(/C=C(\C#N)C(=O)Nc2cccc(C)c2)cc1C(C)C	i	x
O=C(NCCCc1nc2ccccc2[nH]1)c1ccc(F)cc1	i	7.3*
Clc1cc2nc[nH]c2cc1Cl	i	0.19
Cc1ccnc(Nc2nc(-c3sc(C)nc3C)cs2)c1	i	2.9
O=C(CCn1cccn1)Nc1ccc(-c2ccno2)cc1	i	1.4
O=C(CSc1nnc(CNC(=O)c2ccccc2F)o1)NC1CCCCC1	i	x
CC(=O)Nc1ccc(NC(=O)CSc2ncc(C(=O)Nc3ccc(F)cc3)c(=O)n2C)cc1	i	x
COc1ccc(C)cc1NC(=O)C1CCN(S(C)(=O)=O)CC1	i	x
Cc1cc(C(=O)OC(C(=O)Nc2cccc(C(F)(F)F)c2)c2ccccc2)c(C)o1 (stereo not drawn)	-5.8*	-5.8
O=C1C(Cl)=C(N2CCCCC2)C(=O)C(Cl)=C1c1cnc(N2CCCCC2)s1	i	x
COc1ccc(CCN(Cc2cc3cccc(C)c3n3nnnc23)C(=O)c2ccncc2)cc1OC	i	x
Cc1ccccc1-n1nc2c(c1NC(=O)c1cc3ccccc3o1)CS(=O)(=O)C2	-7.6*	-7.6
O=C(O)c1ccccc1NS(=O)(=O)c1cccc(C(F)(F)F)c1	i	x
C=CCNC(=S)Nc1nc2c(cc1C(=O)OCC)CCCC2	i	4.3
Cc1cccc(C(=O)Nc2ccc(C(=O)/C=C/c3cccnc3)cc2)c1	i	x
O=C(CCC(=O)N1CCOc2ccccc21)NCCN1CCOCC1	i	0.02
COc1ccc2oc(C(=O)OCC(=O)Nc3ccc(NC(C)=O)cc3)c(C)c2c1	i	x
CCc1noc(C)c1C(=O)N1CCCSC1=Nc1ccccc1C(C)C	-5.7*	-5.7
COc1ccc(NC(=O)C2CCCO2)c(OC)c1 (stereo not drawn)	i	x
CCC(=NCc1ccccc1)c1c(C(F)(F)F)[nH]n(-c2nc3ccccc3s2)c1=O	i	x
O=C(CCCc1ccccc1)Nc1ccnn1C1CCN(Cc2ccccn2)CC1	i	6.4*
O=C(CN1C(=O)CC(c2ccccc2)=Nc2ccccc21)NCc1ccccc1	-5.6*	-5.6
SMILES	KCNQ2 block	KCNQ2 enhance
O=c1c2cc(Cl)ccc2[nH]c(=S)n1Cc1ccco1	i	x
COc1ccc(N2CCc3c(C)nc4c(OC)cccc4c32)cc1	i	1.1
O=C(NCCc1ccccc1C(F)(F)F)C1CCC(=O)N(CCCN2CCCC2=O)C1 (stereo not drawn)	i	x
COCCOc1ccc(C(F)(F)F)cc1NC(=O)c1ccc(C)cc1	i	x
CNC(CC(C)C)C(=O)NC1C(=O)NC(CC(N)=O)C(=O)NC2C(=O)NC3C(=O)NC(C(=O)NC(C(=O)O)c4cc(O)cc(O)c4-c4cc3ccc4O)C(O)c3ccc(c(Cl)c3)Oc3cc2cc(c3OC2OC(CO)C(O)C(O)C2OC2CC(C)(N)C(O)C(C)O2)Oc2ccc(cc2Cl)C1O (stereo not drawn)	i	x
Cc1cccc(NC(=O)CCS(=O)(=O)c2ccc(Cl)cc2)c1	i	x
Cc1nc2scc(-c3ccccc3)c2c(=O)n1/N=C/c1ccco1	-6.4*	-6.4
O=C(NCC(=O)N(c1cccnc1)C(C(=O)NC1CCCCC1)c1ccccc1F)c1ccco1 (stereo not drawn)	i	x
Cc1ccc(S(=O)(=O)NCc2ccc3[nH]c(C)cc3c2)cc1	i	x
Cc1ccc(C(=O)O/N=C2\CC3CCC2(C)C3(C)C)cc1 (stereo not drawn)	i	x
CC(C)c1ccc(NC(=O)NCc2cccnc2)cc1	i	x
CCN(CC)CCn1c(NCc2ccco2)nc2ccccc21	i	0.5
COc1ccc(C(=O)CCN2CCN(c3ccccc3F)CC2)cc1	i	x
CCOC(=O)NNC(=O)c1[nH]c2ccc(Br)cc2c1-c1ccccc1	-6.8*	-6.8
COc1ccc(S(=O)(=O)N(CC(=O)NCc2ccccn2)Cc2ccccc2)cc1	i	x
O=C(/C=C/c1ccccc1)C1C(=O)c2ccccc2C1=O	i	5.8*
CCC(=O)N1CCc2cc(S(=O)(=O)NCCc3ccc(S(N)(=O)=O)cc3)ccc21	i	x
COc1ccc(S(=O)(=O)N(CC(N)=O)C2CCCCC2)cc1Cl	-5.7*	-5.7
Cn1cccc1/C=C1\Cc2ccccc2C1=O	i	x
Cc1cccc(-c2nc(CS(=O)CC(=O)N3CCc4ccccc4C3)c(C)o2)c1 (stereo not drawn)	-7.8*	-7.8
CC(C)[C@H](NC(=O)c1nn(Cc2ccccc2)c(=O)c2ccccc12)C(=O)O	i	0.13
NC[C@@H]1O[C@H](C23CC4CC(CC(C4)C2)C3)Cc2c1ccc(O)c2O	-5.8*	-5.8
Nc1c(C(=O)c2ccccc2)sc2snc(SCC(=O)c3ccccc3)c12	-6*	-6
O=C(Cc1ccccc1[N+](=O)[O-])NCCCc1ccccc1	i	x
O=C(Nc1ccc(C(=O)O)cc1)/C(=C\c1ccc2c(c1)OCO2)NC(=O)c1ccco1	i	6.5*
SMILES	KCNQ2 block	KCNQ2 enhance
Cc1ccccc1OCc1nnc(SCC(=O)NCc2ccccc2)n1C	i	x
Nc1nc(Cl)cc(Nc2ccccc2Cl)n1	i	3.4
O=C(/C=C/c1ccccc1)NCc1ccc2c(c1)OCO2	i	2
O=C(NCc1ccc2c(c1)OCO2)C1CCN(S(=O)(=O)c2ccc(Br)s2)CC1	i	17*
Cc1ccc(Cl)cc1N1CCN(C(=S)NCc2ccco2)CC1	i	x
NC(=O)N/N=C/c1coc2ccc3ccccc3c2c1=O	i	1.3
CCCCNC(=O)CC(=O)Nc1ccccc1C(=O)O	i	x
CCOc1ccc(CCNC(=O)C(O)c2ccccc2)cc1 (stereo not drawn)	i	0.18
Cc1cccc(-n2cc(CN(C)Cc3nccn3C)c(-c3cccc(F)c3)n2)c1	-6.7*	-6.7
COCCCN(C(=O)c1ccccc1)c1nc(-c2ccc(OC)cc2)cs1	-5.9*	-5.9
CCOP(=O)(OCC)C(NC(=O)Nc1ccc(C)cc1)C(N)=O (stereo not drawn)	i	0.72
O=C(NCC(c1ccco1)N1CCc2ccccc2C1)c1ccc(F)cc1 (stereo not drawn)	-5.7*	-5.7
CCOC(=O)C1=NN(c2cccc(Cl)c2)C2=NC(C)=C(C(=O)OC)C(c3cccs3)N12 (stereo not drawn)	-5.7*	-5.7
CC1Cc2ccccc2N1C(=O)COC(=O)Cc1ccc(F)cc1 (stereo not drawn)	i	1.4
CN(CC(=O)Nc1ccc(OC(F)(F)F)cc1)C1CCCCC1	i	x
COc1ccc(C(=O)N2CCc3[nH]nc(-c4ccccc4)c3C2)cc1	i	x
CCn1c(=O)c2cc(C(=O)N(C)c3cc(C)ccc3OC)sc2c2ccccc21	-6.4*	-6.4
O=C(CSc1cn(CCNC(=O)c2ccccc2F)c2ccccc12)NCC1CCCO1 (stereo not drawn)	i	0.75
CC(=O)c1cccc(N(C(=O)CNC(=O)c2ccco2)C(C(=O)NC2CCCC2)c2ccco2)c1 (stereo not drawn)	i	2.6
CC(=O)c1ccc(-n2c(SCC(=O)c3c[nH]c4ccccc34)nc3ccccc3c2=O)cc1	i	x
O=c1c2ccccc2nc(SCc2ccccc2Cl)n1Cc1ccccc1	i	x
COc1cccc(CNC(=O)C2=C(C)C(=O)OC23CCC(C)CC3)c1 (stereo not drawn)	-6.9*	-6.9
COc1ccc(-c2nc(NC(=O)c3[nH]c(C)c(C(C)=O)c3C)sc2C)cc1	-6.5*	-6.5
N#Cc1nc(COc2ccccc2)oc1N1CCN(c2cccc(Cl)c2)CC1	-5.9*	-5.9
CC1CCC(C(C)C)C(OC(=O)Cn2c(-c3ccc(Br)cc3)[n+](C)c3ccccc32)C1 (stereo not drawn)	-5.6*	-5.6
OCCOCCn1c(C2CCCN2c2nc(-c3ccc(F)cc3)cs2)nc2cc(Cl)c(Cl)cc21 (stereo not drawn)	i	x
